Assay outcomes (PubChem BioAssay)
mIDH1 inhibitor = human IDH1 R132H inhibition; O75874; IDH1-R132H enzyme, NADPH consumption, diaphorase/resazurin fluorescence; Potency, µM (highest dose often 76.6 µM), hits mostly inhibitors; hit rate 0.093% among 390,000; AID 602179; further: nearly all actives have a fitted effect of over 65% in size
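IDH1-R132H (0.5 ug/mL) preincubated 30 min with compound, then NADPH (0.016 mM) and alpha-KG (2 mM) added; 80 min at RT, pH 7.5. Remaining NADPH coupled via diaphorase/resazurin to fluorescence (540/590 nm); concentration-response curves normalized to no-enzyme control.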
GRP78 ERSR act = inducers of ER stress response in human glioma cells; Potency, µM, hits mostly activators; U87-MG GRP78 promoter luciferase reporter, 16 h; AID 602332; hit rate 0.02% among 420,000; further: series mostly up to about 76 µM; nearly all actives have a fitted effect of over 35% in size
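ERSR induction read as luciferase luminescence (Bright-Glo, 10 min at room temperature) in stably transfected human U87-MG glioma cells exposed to compounds for 16 h, using GRP78 as sensor.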
Apoferritin bind = binds horse apoferritin like a general anesthetic | P02791 | apoferritin/1-aminoanthracene competitive binding, fluorescence | Potency, µM (highest dose often 77.5 µM), hits mostly inhibitors | hit rate 0.074% among 350,000 | AID 485281; further: nearly all actives have a fitted effect of over 20% in size
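Probe: 1-aminoanthracene (50% saturated, PBS). Protein: horse-spleen apoferritin, 10 uM. Incubation: 10 min, room temperature. Detection: 380 nm excitation, 535 nm emission. Analysis: normalized response, four-parameter Hill.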
TrxR1 inh = rat TrxR1 inhibition; O89049; recombinant rTrxR1, NADPH fluorescence consumption, selenite substrate; Potency, µM (highest dose often 114 µM), hits mostly inhibitors; hit rate 1% among 390,000; further: nearly all actives have a fitted effect of over 65% in size
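Rat TrxR1 (90 nM in the dispensed reagent) was pre-reduced with 400 uM NADPH for 5 min at room temperature, then incubated with compound for 15 min. After 400 uM selenite was added, NADPH fluorescence (Ex 340/Em 450 nm) was followed for 8 min.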
ALOX12 inh = blocks human arachidonate 12S-lipoxygenase; hit rate 1.1% among 580,000; purified 12hLO, xylenol orange hydroperoxide absorbance; P18054; AID 1671190; Potency, µM (top dose mostly 108 µM), actives largely listed as inhibitors
Target sequence (P18054 whole entry, looked up): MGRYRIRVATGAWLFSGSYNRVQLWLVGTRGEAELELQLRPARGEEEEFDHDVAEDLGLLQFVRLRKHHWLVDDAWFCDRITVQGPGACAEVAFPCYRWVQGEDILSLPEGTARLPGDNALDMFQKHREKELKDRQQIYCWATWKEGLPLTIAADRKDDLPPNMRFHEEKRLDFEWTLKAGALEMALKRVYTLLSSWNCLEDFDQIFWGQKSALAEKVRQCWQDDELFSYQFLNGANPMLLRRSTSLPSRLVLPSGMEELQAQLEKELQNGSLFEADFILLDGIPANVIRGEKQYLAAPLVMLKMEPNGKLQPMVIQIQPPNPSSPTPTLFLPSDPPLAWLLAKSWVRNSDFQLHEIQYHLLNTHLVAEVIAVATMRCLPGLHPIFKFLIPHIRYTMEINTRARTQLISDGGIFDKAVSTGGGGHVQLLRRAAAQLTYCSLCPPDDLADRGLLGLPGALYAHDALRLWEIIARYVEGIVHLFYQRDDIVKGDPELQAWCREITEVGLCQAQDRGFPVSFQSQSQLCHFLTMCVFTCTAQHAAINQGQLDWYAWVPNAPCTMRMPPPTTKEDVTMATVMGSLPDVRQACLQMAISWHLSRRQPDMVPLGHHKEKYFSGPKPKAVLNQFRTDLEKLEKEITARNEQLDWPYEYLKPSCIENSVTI
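Purified human 12hLO at 150 nM in 25 mM Hepes, 0.01% Triton X-100, pH 7.0, preincubated 15 min at room temperature with compound. Reaction started with 40 uM arachidonic acid, 30 min at room temperature. Hydroperoxide measured by Fe-xylenol orange, 573/405 nm absorbance ratio.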
TrxR1 substrate = rat thioredoxin reductase 1 substrate activity. hit rate 0.01% among 390,000. O89049. AID 588456. purified TrxR1 substrate turnover, NADPH consumption readout. Potency, µM (top dose mostly 114 µM); further: nearly all actives have a fitted effect of over 50% in size
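Rat TrxR1, dispensed at 90 nM, was prereduced with 400 uM NADPH (final) for 5 min at ~22 deg C, then incubated with compound 15 min before 400 uM selenite. A first-read NADPH fluorescence drop versus no-compound background flagged substrates.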
Large screens that a line does not name were inactive. A selection: hits, their analogues and other compounds. The true share with any hit is near 1.7%. The call rests on the fitted dose curve; in most records, active means well fitted curve in the direction sought with a large enough effect; inconclusive means small, poorly fitted or top-dose-only effect, or another doubt; inactive means no such curve, though single readings can be large; an effect the other way counts as inactive or inconclusive.

Cc1onc(-c2ccccc2Cl)c1C(=O)NCc1ccco1	TrxR1 inh 50µM, ALOX12 inh inconclusive
Cc1nc(N2CCN(C(=O)CN3CCCCC3)CC2)c(C#N)c2c1COC(C)(C)C2	none (no result: mIDH1 inhibitor, GRP78 ERSR act, Apoferritin bind, TrxR1 inh, TrxR1 substrate)
O=c1[nH]c2cc3c(cc2cc1CN(Cc1ccccc1)Cc1nnnn1Cc1ccco1)OCCO3	TrxR1 inh 18µM, ALOX12 inh inconclusive
N#C/C(=C/c1ccc(-c2ccccc2)cc1)C(=O)NCCc1ccccc1	none (no result: mIDH1 inhibitor, GRP78 ERSR act, Apoferritin bind, TrxR1 inh, TrxR1 substrate)
COc1cc(/C=N/NC(=O)CNC(=O)/C=C/c2ccco2)cc(OC)c1OC	TrxR1 inh inconclusive
CCCC[n+]1c2ccccc2cc2ccccc21	ALOX12 inh 8.91µM
CC1CCC(C(C)C)C2=C1C(C#N)(C#N)C(C#N)(C#N)C(c1ccccc1)N2 (centres undefined)	TrxR1 inh inconclusive, ALOX12 inh 40µM
Cc1c(OC(=O)c2ccc([N+](=O)[O-])cc2)c2c(c[n+]1C)COC(C)(C)OC2	TrxR1 inh 45µM (no result: ALOX12 inh)
N.N.O=C(O)C1(C(=O)O)CCC1.[Pt+2]	TrxR1 inh 0.947µM (no result: mIDH1 inhibitor, GRP78 ERSR act, Apoferritin bind, ALOX12 inh)
Cc1ccc(-n2c(-c3ccccc3)cc(/C=N/NC(=O)CC#N)c2-c2ccccc2)cc1	none (no result: mIDH1 inhibitor, GRP78 ERSR act, TrxR1 inh, TrxR1 substrate)
O=[N+]([O-])c1ccc(-[n+]2ccc3ccccc3c2)c([N+](=O)[O-])c1	TrxR1 inh 0.891µM, ALOX12 inh inconclusive (no result: Apoferritin bind)
CC1(C)Cc2c(sc3c2c(=O)n(CCO)c(=O)n3CCCc2ccccc2)CO1	none (no result: mIDH1 inhibitor, GRP78 ERSR act, Apoferritin bind, TrxR1 inh, TrxR1 substrate)
C[C@H](CO)N1C[C@H](C)[C@@H](CN(C)Cc2ccc(Cl)c(Cl)c2)Oc2c(NC(=O)C3CCOCC3)cccc2C1=O	none (no result: Apoferritin bind)
CC(=O)Nc1ccc(Nc2nc(-c3cc4ccccc4oc3=O)cs2)cc1	ALOX12 inh inconclusive
Cc1cccc(N/N=C/c2ccc(C#N)cc2)c1	ALOX12 inh 17.8µM (no result: mIDH1 inhibitor, GRP78 ERSR act, Apoferritin bind, TrxR1 inh, TrxR1 substrate)
COc1ccc(/C=C2\N=C3CCCCCN3C2=O)cc1OC	Apoferritin bind inconclusive
COc1cccc(C(=O)N2c3nc(-c4ccco4)nn3C3(CCCCC3)[C@@H]3CCCC[C@@H]32)c1	Apoferritin bind inconclusive, TrxR1 inh 8.91µM
COc1ccc(C(C)=O)cc1COc1cccc2c1OC(C)(C)C2	TrxR1 inh 32µM
O=C(Oc1ccc2c(=O)c(Oc3ccc4ccccc4c3)coc2c1)c1cccnc1	none
CCNC(=O)c1cccc(NC(=O)Cc2c[nH]c3ccccc23)c1	none (no result: mIDH1 inhibitor, GRP78 ERSR act, Apoferritin bind, TrxR1 inh, TrxR1 substrate)
CC(=O)c1cccc(-c2ccnc3c2CC(C(=O)NCC2CCOCC2)O3)c1 (centres undefined)	none (no result: mIDH1 inhibitor, Apoferritin bind, TrxR1 inh, TrxR1 substrate)
Cc1nn(-c2cccc(Cl)c2)c2nc(-c3ccco3)cc(C(=O)O)c12	TrxR1 inh 50.1µM, ALOX12 inh 39.8µM
CCc1ccc2[nH]c(=O)c(CN(Cc3ccccc3)Cc3nnnn3Cc3ccco3)cc2c1	none
COc1cc(C#N)c(C(=O)c2ccc(C)cc2)cc1OC	none (no result: mIDH1 inhibitor, GRP78 ERSR act, Apoferritin bind, TrxR1 inh, TrxR1 substrate)
O=C(NC1CCCCC1)N(Cc1nc2ccccc2c(=O)[nH]1)C1CCCCC1	ALOX12 inh inconclusive
COc1ccc(/C=C/C(=O)OCc2ccccc2C#N)cc1OC	none (no result: mIDH1 inhibitor, GRP78 ERSR act, Apoferritin bind, TrxR1 inh, TrxR1 substrate)
CCOC(=O)C1=C(NC(=S)NC(=O)c2ccccc2)c2ccccc2CC1(C)CC (centres undefined)	Apoferritin bind inconclusive, ALOX12 inh 15.8µM
O=C(Nc1ccccc1)c1ccc(-c2cccc3c2CCNC3)o1	none (no result: mIDH1 inhibitor, GRP78 ERSR act, Apoferritin bind, TrxR1 inh, TrxR1 substrate)
S=C(NCCN1CCOCC1)N1CCN(c2cccc(Cl)c2)CC1	ALOX12 inh 5.62µM
Cc1ccc2[nH]c(=O)c(CN(CCCO)Cc3nnnn3Cc3ccco3)cc2c1	TrxR1 inh 28µM (no result: mIDH1 inhibitor, Apoferritin bind, ALOX12 inh)
O=C(Nc1ccc(Cl)cc1)c1csc(C(O)c2cccc(OC(F)(F)F)c2)n1 (centres undefined)	ALOX12 inh 14µM (no result: mIDH1 inhibitor, GRP78 ERSR act, Apoferritin bind, TrxR1 inh, TrxR1 substrate)
Cc1ccc2[nH]c(=O)c(CN(Cc3ccco3)Cc3nnnn3Cc3ccccc3)cc2c1	none (no result: mIDH1 inhibitor, Apoferritin bind, ALOX12 inh)
COC(=O)c1ccc([C@H]2Nc3ccc(S(=O)(=O)Nc4cccc(C)c4)cc3[C@H]3C=CC[C@H]32)cc1	Apoferritin bind inconclusive, TrxR1 inh inconclusive, ALOX12 inh inconclusive
Cc1cc(C)cc(NC(=O)Cn2c(-c3cnccn3)nc(C)c(C)c2=O)c1	none (no result: mIDH1 inhibitor, GRP78 ERSR act, Apoferritin bind, TrxR1 inh, TrxR1 substrate)
CN1CCC(N2CCOC[C@H](OCC(=O)N(C)C)C2)CC1	none (no result: mIDH1 inhibitor, GRP78 ERSR act, Apoferritin bind, TrxR1 inh, TrxR1 substrate)
CCOc1ccc(NC(=O)c2nc3ccccc3nc2N2CCN(C)CC2)cc1	none (no result: mIDH1 inhibitor, GRP78 ERSR act, Apoferritin bind, TrxR1 inh, TrxR1 substrate)
COc1ccc(CCNC(=O)/C=C/c2ccco2)cc1	TrxR1 inh 35.5µM
CCCN1Cc2cccc(C(=O)Nc3ccc(F)c(Cl)c3)c2C1=O	none (no result: mIDH1 inhibitor, GRP78 ERSR act, Apoferritin bind, TrxR1 inh, TrxR1 substrate)
